Here are results for seven compounds from PubChem BioAssay.

SMILES strings stand for the structures. Inconclusive results are not listed. Calls of active or inactive are those of the source.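 How the source made its calls, unless noted: active means compound raises insulin release from rat beta cells at 5 mM glucose, no numeric limit stated; inactive means the rest.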

Assay [1] in a line: stimulators of insulin release from INS-1E, primary screen, cell-based, 5 mM glucose, NPC library (AID 1117329). The settings on record: rat INS-1E insulin secretion, at 10 µM, stronger effect = higher value.
Assay [2] in a line: growth inhibition of GSK3B-pretreated HCT116 cells – cell-based, CellTiter-Glo, 0.2 to 20 µM (AID 1117336;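 active means compounds lowering colon cancer cell viability after pretreatment blocking the GSK3B kinase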). The settings on record: HCT116 viability after GSK3B inhibitor, at 20 µM, stronger effect = higher value.
Assay [3] can be described thus: inhibition of endothelial tube formation, primary screen, imaging, VEGF stimulated, CD31 staining, tube area, NPC library (AID 1117340;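 active means compound that reduces growth-factor-driven endothelial tube area in a mixed cell culture, no cutoff stated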). As to conditions: VEGF-stimulated ADSC/ECFC co-culture, at 10 µM, stronger effect = higher value.
Assay [4] can be described thus: glucagon-like peptide 1 release enhancers, primary assay, NCI-H716 cell line, NPC library (AID 1117341;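 active means compound raises GLP1 secretion from the human gut endocrine cells, with no numeric limit stated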). As to conditions: NCI-H716 cells, at 10 µM, stronger effect = higher value.
A short description of assay [5]: HCT116 colon cancer cell growth inhibition, primary screen, CellTiter-Glo luminescence, NPC library (AID 1117342;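 active means compounds that lower survival of HCT116 colon cancer cells in the luminescence readout, no numeric limit stated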). The settings on record: at 20 µM (top of the series). (In general: Cellular ATP, detected with luciferase, serves as a proxy for viable cell number.)
A short description of assay [6]: CellTiter-Glo luminescent readout of SW480 viability loss, NPC library primary (AID 1117343;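 active means compounds that lower viability of the colon cancer cells in the luminescence readout, with no numeric limit stated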). The settings on record: CellTiter-Glo luminescence; at 20 µM (top of the series).
Assay [7] is described as follows: decreased DLD-1 cellular survival, CellTiter-Glo luminescent readout, NPC compound collection, primary HTS (AID 1117346;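 active means compounds that lower survival of DLD-1 colon cancer cells in the luminescence readout, no cutoff given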). The settings on record: DLD-1 viability, CellTiter-Glo luminescence; at 20 µM (top of the series).
For assay [8], the target named is 6-phosphogluconate dehydrogenase, decarboxylating (Homo sapiens) (UniProt P52209). Briefly: 6PGD enzyme inhibitors, primary screen, biochemical, human, recombinant enzyme, NADPH absorbance (AID 1159550;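 active means at least 20% inhibition of 6-phosphogluconate dehydrogenase activity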). The settings on record: recombinant 6PGD, NADPH absorbance 341 nm; at 10 µM; stronger effect = higher value.
Chain of 6-phosphogluconate dehydrogenase, decarboxylating (Homo sapiens) (P52209 whole entry, looked up): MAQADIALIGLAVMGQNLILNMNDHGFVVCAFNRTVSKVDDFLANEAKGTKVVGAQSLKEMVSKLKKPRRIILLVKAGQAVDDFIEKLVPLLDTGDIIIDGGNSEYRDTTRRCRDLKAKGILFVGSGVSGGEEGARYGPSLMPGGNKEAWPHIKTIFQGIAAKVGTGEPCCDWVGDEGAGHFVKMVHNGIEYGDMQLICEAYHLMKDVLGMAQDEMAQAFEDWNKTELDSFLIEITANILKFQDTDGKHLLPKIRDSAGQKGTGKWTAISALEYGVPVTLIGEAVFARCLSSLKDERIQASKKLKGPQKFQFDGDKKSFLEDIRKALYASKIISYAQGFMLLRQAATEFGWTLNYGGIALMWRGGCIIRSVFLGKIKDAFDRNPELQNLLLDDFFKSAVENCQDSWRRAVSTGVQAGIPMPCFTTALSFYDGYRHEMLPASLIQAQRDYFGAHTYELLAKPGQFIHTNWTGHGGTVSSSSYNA
Assay [9] can be described thus: differential killing of epithelial or mesenchymal cells, primary screen, imaging, PC-3E GFP, TEM4-18 mCherry, co-culture (AID 1345086;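 active means compounds killing one labelled cell type while sparing the other, by normalised counts and ratio limits, not self-fluorescent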;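 on all read-outs here: cells exposed to compound for 72 h before imaging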;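 on red/green cell ratio (normalised): normalised mesenchymal count divided by normalised epithelial count so high means epithelial killing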). The settings on record: imaging cell counts, at 1 µM; for red/green cell ratio (normalised): actives lie on both sides, counts scaled to control wells, 1 = unselective.
For assay [10], the system named is Aerobactin synthetase IucA (Klebsiella pneumoniae). In words: IucA aerobactin synthetase inhibitors, biochemical, Tocris library, absorbance (AID 1345561; call rule not given here;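 further: 100% = enzyme without compound and 0% = no enzyme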). As to conditions: purified IucA enzyme assay, absorbance (OD) read-out; stronger effect = lower value;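 tested at 8 µM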.
Assay [11] in a line: growth inhibition of DIPG glioma cells, dose response, cell-based, SU-DIPG-XIII, MIPE4.0, CellTiter-Glo, qHTS (AID 1347061; cut-off not given, nearly all actives have AC50 up to about 37 µM;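 further: cells exposed to compound for 48 hours before readout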). As to conditions: SU-DIPG-XIII viability, CellTiter-Glo ATP luminescence.
Assay [12] is described as follows: growth inhibition of DIPG glioma cells, dose response, cell-based, JHH-DIPG-1, MIPE4.0, CellTiter-Glo, qHTS (AID 1347062; cut-off not given, nearly all actives have AC50 up to about 27 µM). The settings on record: JHH-DIPG-1 viability, CellTiter-Glo ATP luminescence.
The nature of assay [13]: growth inhibition of DIPG glioma cells, dose response, cell-based, SU-DIPG-IV, MIPE4.0, CellTiter-Glo, qHTS (AID 1347063; cut-off not given, nearly all actives have AC50 up to about 30 µM;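 further: compound exposure lasted 48 hours before the viability readout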). The settings on record: SU-DIPG-IV viability, CellTiter-Glo ATP luminescence.
Assay [14] is described as follows: growth inhibition of DIPG glioma cells, dose response, cell-based, SU-DIPG-XVII, MIPE5.0, CellTiter-Glo, qHTS (AID 1347060; cut-off not given, nearly all actives have AC50 up to about 26 µM). The settings on record: SU-DIPG-XVII viability, CellTiter-Glo ATP luminescence.
The nature of assay [15]: growth inhibition of DIPG glioma cells, dose response, cell-based, SU-DIPG-XIII, MIPE5.0, CellTiter-Glo, qHTS (AID 1347064; cut-off not given, nearly all actives have AC50 up to about 23 µM). The settings on record: SU-DIPG-XIII viability, CellTiter-Glo ATP luminescence.
Setting [16] is: measured here: epithelial PC-3E GFP cell survival.
[17] abbreviates: measured here: mesenchymal TEM4-18 mCherry cell survival.

With `CC(NCCC(c1ccccc1)c1ccccc1)c1ccccc1` (stereo not given), the insulin secretion stimulation in assay [1] was 4.5% (inactive). Also, the viability decrease in [2] was 99.5% (active). For the same compound, the tube area decrease in assay [3] was 15.4% (inactive). Further, in [4], the GLP1 secretion stimulation is -2.1% (inactive). For the same compound, the inhibition of viability in assay [5] is 99.3% (active). Moreover, the viability decrease (inhibition) in [6] is 102% (active); in [7], 89% (active). The inhibition in assay [8] was 4.5% (inactive). Also, in assay [9], the red/green cell ratio (normalised) is 0.89 (inactive). In addition, the normalised cell number in assay [9] (setting [16]) was found to be 0.97; in assay [9] (setting [17]), 0.86.
On to `O=C(c1ccc(F)cc1)C1CCN(CCn2c(=O)[nH]c3ccccc3c2=O)CC1`, for which the insulin secretion stimulation in assay [1] is 2.5% (inactive). Moreover, the viability decrease in [2] was 19.4% (inactive). In [3], the tube area decrease was -2.2% (active). Besides, in assay [4], the GLP1 secretion stimulation is 2.6% (inactive). The inhibition of viability in assay [5] was 52.6% (active). Also, the viability decrease (inhibition) in assay [6] is 19.5% (inactive); in assay [7], 16.9% (inactive). Further, the inhibition in [8] is 8.02% (inactive). Further, the red/green cell ratio (normalised) in assay [9] is 0.88 (inactive). Besides, the normalised cell number in [9] (setting [16]) was determined as 0.99; in [9] (setting [17]), 0.88. For the same compound, the remaining activity in [10] is 124% (inactive). For the same compound, the compound was classed as inactive in assay [11], in assay [12] and in assay [13].
Regarding `C[C@](N)(Cc1ccc(O)c(O)c1)C(=O)O`, the insulin secretion stimulation in assay [1] is 1.8% (inactive). In assay [2], the viability decrease was 17.5% (inactive). For the same compound, the tube area decrease in assay [3] is 1.4% (inactive). For the same compound, in assay [4], the GLP1 secretion stimulation was 0.4% (inactive). Besides, in assay [5], the inhibition of viability is 5.03% (inactive). Further, the viability decrease (inhibition) in assay [6] is -10% (inactive); in assay [7], 0.1% (inactive). In addition, the inhibition in assay [8] is -6.99% (inactive). Besides, the red/green cell ratio (normalised) in [9] was 1.05 (inactive). Also, the normalised cell number in [9] (setting [16]) was determined as 0.98; in assay [9] (setting [17]) it was 1.03. In addition, the remaining activity in assay [10] was 110% (inactive). The compound was called inactive in [14], in assay [11] and in assay [13].
With `COc1ccc(C2C(=O)c3ccccc3C2=O)cc1`, in [1], the insulin secretion stimulation was 0.7% (inactive). For the same compound, the viability decrease in assay [2] was 48.4% (inactive). Also, the tube area decrease in assay [3] was -33.4% (inactive). The GLP1 secretion stimulation in assay [4] is -6% (inactive). Moreover, the inhibition of viability in assay [5] was 35.2% (inactive). For the same compound, the results for the viability decrease (inhibition) in assay [6] and in assay [7] were 22.1% (inactive) and 11% (inactive), respectively. Moreover, the inhibition in assay [8] is -16% (inactive). Further, in assay [9], the red/green cell ratio (normalised) was 0.84 (inactive). Besides, the normalised cell number in [9] (setting [16]) was 1.14; in assay [9] (setting [17]), 0.96.
In the case of `CC(=O)Nc1cccc(O)c1`, the insulin secretion stimulation in [1] is 1.1% (inactive). Moreover, the viability decrease in [2] is -1.55% (inactive). Besides, the tube area decrease in assay [3] is -19.6% (inactive). Further, the GLP1 secretion stimulation in [4] was -0.3% (inactive). In addition, the inhibition of viability in assay [5] was -14.5% (inactive). The viability decrease (inhibition) in assay [6] was 32.8% (inactive); in assay [7] it was 4.35% (inactive). Further, the inhibition in [8] was 11.9% (inactive). In addition, the red/green cell ratio (normalised) in assay [9] is 0.95 (inactive). For the same compound, the values for the normalised cell number in [9] (setting [16]) and in [9] (setting [17]) were 0.83 and 0.79, respectively.
Regarding `Cc1cc(C(C)(C)C)c(O)c(C)c1CC1=NCCN1`, the insulin secretion stimulation in assay [1] was 2.1% (inactive). The viability decrease in assay [2] is 5.6% (inactive). Further, the tube area decrease in assay [3] is -3.7% (inactive). For the same compound, the GLP1 secretion stimulation in [4] is 4.3% (inactive). The inhibition of viability in assay [5] was 20.6% (inactive). Also, the viability decrease (inhibition) in [6] is -4.2% (inactive); in [7], -0.8% (inactive). The inhibition in assay [8] was 6.36% (inactive). In addition, the red/green cell ratio (normalised) in [9] was 0.88 (inactive). The normalised cell number in assay [9] (setting [16]) amounted to 1.08; in [9] (setting [17]), 0.96. Besides, the remaining activity in assay [10] was 99.4% (inactive). In addition, the result in [14], in assay [11], in assay [13] and in assay [15] was inactive.
For the compound `CC1CCc2cc(F)cc3c(=O)c(C(=O)O)cn1c23` (stereo not given), in [1], the insulin secretion stimulation was 1.1% (inactive). In addition, the viability decrease in [2] was -105% (inactive). In [3], the tube area decrease is 3.3% (inactive). The GLP1 secretion stimulation in assay [4] is -1.9% (inactive). The inhibition of viability in assay [5] was 19.6% (inactive). Further, the viability decrease (inhibition) is 51.1% (active) in assay [6] and -6.7% (inactive) in [7]. Also, the inhibition in [8] was 2.78% (inactive). Also, in assay [9], the red/green cell ratio (normalised) is 1.19 (inactive). The normalised cell number in assay [9] (setting [16]) stood at 0.89; in assay [9] (setting [17]), 1.05.

For orientation: inhibition means the change of the read-out against control, counted positive when it falls. For orientation: remaining activity means the signal under treatment as a percentage of the control signal.
